# According to PubChem BioAssay AID624255 (Broad Institute, 2012):
# The whole screen tested about 77,000 compounds, of which about 4,600 (6%) were called active. Another 1% or so got no clear call; they are omitted. The entries come from a sample that favours actives as a whole. A number with no mark means an inactive call.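 How the source made its calls: active means mean inhibition above about 93%, with at least 55% of replicates each passing it (limit read from the data, passing the limit was not always enough); inconclusive means only one of those two conditions holds; inactive means neither condition holds.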
# Assay: T. cruzi intracellular proliferation inhibitors, primary screen, cell-based, beta-gal Tulahuen parasites, NIH3T3 host, luminescence (AID 624255)
# Settings: T. cruzi beta-gal in NIH3T3, GalScreen luminescence, 90 h; at 8.34 µM; active compounds read high
row,SMILES,inhibition
1,CC(C)(O)C#Cc1ccc([C@H]2[C@H]3CN(C(=O)c4ccncc4)CCCCN3[C@H]2CO)cc1,22%
2,Cc1ccc(S(=O)(=O)N(C)C[C@@H]2OCCCC[C@@H](C)Oc3ccc(NS(=O)(=O)c4ccccc4)cc3C(=O)N([C@H](C)CO)C[C@@H]2C)cc1,55%
3,CCN1[C@@H]2c3ccc(C4=CCCC4)c(=O)n3C[C@@H]2[C@@H](CO)[C@@H]1C(=O)NCc1ccccn1,26.1%
4,CCCN1C[C@@H](C)[C@@H](OC)CN(C)C(=O)c2ccc(NC(=O)Nc3cccc(F)c3)cc2OC[C@@H]1C,9.75%
5,N#C[C@@H]1[C@H](c2ccc(C#Cc3cccc(F)c3)cc2)[C@@H](CO)N1C(=O)C1CCCC1,97.3% (active)
6,C[C@@H]1CCCCO[C@H](CN(C)C(=O)Nc2cccc3ccccc23)[C@@H](C)CN([C@@H](C)CO)C(=O)c2cc(NC(=O)Nc3ccc(F)cc3)ccc2O1,91.1%
7,COc1ccc(S(=O)(=O)N2CCCCN3[C@H](CO)[C@@H](c4ccc(C#CC(C)C)cc4)[C@H]3C2)cc1,106% (active)
8,CC=Cc1ccc2n(c1=O)C[C@@H]1[C@@H](CO)[C@H](C(=O)NCCc3ccccc3)N(C(C)=O)[C@H]21 (mixture of isomers),28.7%
9,CO[C@@H]1CC[C@@H]2CCOc3ccc(C#N)cc3C(=O)N(C)C[C@H](c3ccccc3)CC(=O)N(C)C[C@H]1O2,5.08%
10,C[C@@H]1CN([C@@H](C)CO)S(=O)(=O)c2ccc(C#Cc3ccccc3)cc2O[C@@H]1CN(C)C(=O)Nc1ccccc1,113% (active)
11,CS(=O)(=O)N1[C@@H](C#N)[C@H](c2ccc(C#CC3CCCCC3)cc2)[C@@H]1CO,105% (active)
12,C[C@@H]1CN([C@@H](C)CO)C(=O)c2cc(NC(=O)Nc3ccc4c(c3)OCO4)ccc2O[C@@H](C)CCCCO[C@@H]1CN(C)Cc1ccccc1,41.8%
13,CN(C)C(=O)[C@@H]1[C@@H](CO)[C@@H]2Cn3c(ccc(-c4ccccc4F)c3=O)[C@@H]2N1C(=O)C1CC1,30.9%
14,COc1ccc(NC(=O)Nc2ccc3c(c2)C(=O)N([C@H](C)CO)C[C@@H](C)[C@@H](CN(C)C(=O)NC(C)C)OCCCC[C@H](C)O3)cc1,38.7%
15,COCC(=O)N(C)C[C@H]1Oc2cc(C#CC3CCCC3)ccc2S(=O)(=O)N([C@H](C)CO)C[C@@H]1C,22.9%
16,CN1C(=O)c2cc(NC(=O)c3ccno3)ccc2OC[C@H]2O[C@@H](CC(=O)NCC(F)(F)F)CC[C@@H]21,-16.1%
17,COc1ccc(CN(C)C[C@H]2Oc3ccc(NC(=O)Cc4ccccc4)cc3CC(=O)N([C@@H](C)CO)C[C@@H]2C)cc1,74%
18,CN1C(=O)c2cc(NC(=O)c3cnccn3)ccc2OC[C@@H]2O[C@@H](CC(=O)N[C@H]3CCN(Cc4ccccc4)C3)CC[C@H]21,109% (active)
19,C[C@@H](NC(=O)C[C@@H]1CC[C@@H]2[C@H](COC[C@@H](O)CN2C(=O)Nc2cccc(F)c2)O1)c1ccccc1,21.9%
20,C[C@H](O)C#Cc1ccc2c(c1)O[C@@H](CN(C)Cc1cncnc1)[C@H](C)CN([C@H](C)CO)S2(=O)=O,-5.8%
21,O=C(C[C@@H]1C[C@H]2c3cc(NC(=O)C4CCOCC4)ccc3O[C@H]2[C@H](CO)O1)NCc1ccc2c(c1)OCO2,40.2%

row,SMILES,inhibition
1,C[C@@H]1CN([C@@H](C)CO)C(=O)c2cc(C#CCN(C)C)cnc2O[C@H]1CN(C)S(=O)(=O)c1cn(C)cn1,-8.13%
2,CC(C)C#Cc1ccc([C@H]2[C@H](CO)N3CCCCN(C(=O)NC(C)C)C[C@@H]23)cc1,104% (active)
3,Cc1ccc(S(=O)(=O)N(C)C[C@H]2OCc3ccccc3-c3ccccc3C(=O)N([C@@H](C)CO)C[C@@H]2C)cc1,81.8%
4,CC(C)NC(=O)N(C)C[C@H]1OCCCC[C@@H](C)Oc2ccc(NC(=O)Nc3cccc4ccccc34)cc2C(=O)N([C@H](C)CO)C[C@@H]1C,33.3%
5,CN(C)C(=O)[C@@H]1[C@@H](CO)[C@@H]2Cn3c(cccc3=O)[C@@H]2N1C(=O)C1CCC1,-8.64%
6,CC(C)C#Cc1ccc2c(c1)O[C@@H](CN(C)Cc1ccncc1)[C@@H](C)CN([C@@H](C)CO)S2(=O)=O,122% (active)
7,COc1ccc(NC(=O)N(C)C[C@H]2OCCCC[C@@H](C)Oc3ccc(NC(=O)Nc4ccc5c(c4)OCO5)cc3C(=O)N([C@H](C)CO)C[C@@H]2C)cc1,9.34%
8,C[C@H](CO)N1C[C@H](C)[C@H](CN(C)C(=O)C2CC2)Oc2ncc(C#Cc3ccccc3)cc2C1=O,60.3%
9,C[C@H](O)C#Cc1ccc2c(c1)O[C@H](CN(C)Cc1cccnc1)[C@@H](C)CN([C@H](C)CO)S2(=O)=O,34.8%
10,O=C(Nc1ccccc1)N[C@H]1CC[C@H](CCNC(=O)c2ccccc2F)O[C@H]1CO,22.8%
11,O=C([C@H]1[C@H](CO)[C@H]2Cn3c(ccc(C4=CCCCC4)c3=O)[C@@H]1N2)N1CCCCC1,60.4%
12,CC(=O)N(C)C[C@@H]1Oc2cc(-c3cccnc3)ccc2S(=O)(=O)N([C@H](C)CO)C[C@H]1C,-140%
13,O=C(c1cccc(F)c1)N1CCCCN2[C@H](CO)[C@@H](c3ccc(-c4cncnc4)cc3)[C@H]2C1,44.2%
14,Cc1ccc(S(=O)(=O)Nc2ccc3c(c2)C(=O)N([C@H](C)CO)C[C@@H](C)[C@H](CN(C)Cc2ccccc2)OCCCC[C@H](C)O3)cc1,85.7%
15,C[C@H]1CCCCO[C@@H](CN(C)C(=O)Cc2ccccc2)[C@@H](C)CN([C@@H](C)CO)C(=O)c2cc(NC(=O)c3ccccc3)ccc2O1,33.7%
16,C[C@@H]1CN([C@H](C)CO)S(=O)(=O)c2ccc(C#CCN(C)C)cc2O[C@@H]1CN(C)C,-35.4%
17,C[C@@H]1CCCCO[C@@H](CN(C)CC2CC2)[C@@H](C)CN([C@H](C)CO)C(=O)c2cc(NC(=O)C3CCCCC3)ccc2O1,89%
18,C[C@@H]1CCCCO[C@H](CN(C)Cc2ccc(Cl)c(Cl)c2)[C@@H](C)CN([C@@H](C)CO)C(=O)c2cc(NC(=O)Nc3ccccc3)ccc2O1,70.7%
19,CCCC#Cc1ccc2c(c1)O[C@@H](CN(C)CCC)[C@@H](C)CN([C@H](C)CO)S2(=O)=O,63.4%
20,COCC#Cc1ccc([C@@H]2[C@@H](CO)N3CCCCN(C(=O)NC4CCCC4)C[C@H]23)cc1,69.2%
21,Cc1ccc(S(=O)(=O)Nc2ccc3c(c2)C(=O)N(C)[C@H]2CC[C@H](CC(=O)O)O[C@H]2CO3)cc1,22.9%
